Inconclusive results are not listed. The source made the active and inactive calls. How the source made its calls, unless noted: active means hit-call score of the fitted dose curve at least 0.9, where 1 is the maximum; inconclusive means response in the unintended direction; inactive means score below 0.9.
How the values were obtained:
[1] = ATG_ERE_CIS: Attagene CIS-FACTORIAL HepG2 Assay for Estrogen Response Element (ERE) (AID 2282940; active means hit-call score of the fitted dose curve at least 0.9, where 1 is the maximum; inactive means score below 0.9); conditions: HepG2 ERE cis-reporter, Attagene RNA transcript; actives raise or lower the signal
How it was run: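 HepG2, transient cis-reporter units, 24 h exposure. RNA isolated, oligo(dT) RT, reporter-specific PCR, FAM extension, HpaI cut, CE detection. Gain/loss-of-signal vs DMSO.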

[2] = ACEA_ER_AUC_viability: ACEA Biosciences xCELLigence Real-Time Cell Analysis on Estrogen Receptor Agonism for Viability (AID 2283782);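 further: continuous compound exposure with impedance area under curve over 80 h; hit means loss of impedance signal meaning reduced cell growth or viability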
How it was run: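 T-47D human breast cells in phenol red-free RPMI1640 with 10% charcoal-stripped FBS were dosed with an 8-point 1:4 dilution series from 100 uM top final concentration, in duplicate. Impedance-based growth was followed for 80 h; AUC analysed versus DMSO.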

[3] = read-out: Interleukin-8 (IL8), CXCL8 (gene 3576); test: BSK_3C_IL8: BioMAP Diversity Plus: 3C Assay for Interleukin-8 (IL8) Biomarker Activity (AID 2283020; active means hit-call score of the fitted dose curve at least 0.9, where 1 is the maximum; inactive means score below 0.9); conditions: primary human endothelial cells (HUVEC); actives raise or lower the signal
How it was run: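 Primary human umbilical vein endothelial cells (3C system) were exposed to test chemical for 24 h, then IL-8 was quantified by ELISA. Responses were fitted bidirectionally against DMSO vehicle as baseline.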

[4] = read-out: Pselectin, SELP (gene 6403); test: BSK_4H_Pselectin: BioMAP Diversity Plus: 4H Assay for Pselectin Biomarker Activity (AID 2283026; active means hit-call score of the fitted dose curve at least 0.9, where 1 is the maximum; inactive means score below 0.9); conditions: primary human endothelial cells (HUVEC); actives raise or lower the signal
How it was run: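 Primary human umbilical vein endothelial cells were exposed to test chemical for 24 h, then cell-surface P-selectin was quantified by ELISA. Activity was fitted bidirectionally against DMSO as negative control and baseline.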

[5] = read-out: Macrophage colony-stimulating factor (MCSF), CSF1 (gene 1435); test: BSK_CASM3C_MCSF: BioMAP Diversity Plus: CASM3C Assay for Macrophage colony-stimulating factor (MCSF) Biomarker Activity (AID 2283044; active means hit-call score of the fitted dose curve at least 0.9, where 1 is the maximum; inactive means score below 0.9;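 further: M-CSF protein amount quantified by ELISA after 24 h exposure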); conditions: primary human coronary artery smooth muscle cells; actives raise or lower the signal
[6] = read-out: Low-density lipoprotein receptor (LDLR), LDLR (gene 3949); test: BSK_CASM3C_LDLR: BioMAP Diversity Plus: CASM3C Assay for Low-density lipoprotein receptor (LDLR) Biomarker Activity (AID 2283045; active means hit-call score of the fitted dose curve at least 0.9, where 1 is the maximum; inactive means score below 0.9;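 further: LDLR protein level on the cell surface quantified by ELISA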); conditions: primary human coronary artery smooth muscle cells; actives raise or lower the signal
[7] = read-out: Monokine induced gamma interferon (MIG), CXCL9 (gene 4283); test: BSK_CASM3C_MIG: BioMAP Diversity Plus: CASM3C Assay for Monokine induced gamma interferon (MIG) Biomarker Activity (AID 2283048; active means hit-call score of the fitted dose curve at least 0.9, where 1 is the maximum; inactive means score below 0.9;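 further: MIG protein level measured by ELISA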); conditions: primary human coronary artery smooth muscle cells; actives raise or lower the signal
[8] = read-out: serum amyloid A (SAA), SAA1 (gene 6288); test: BSK_CASM3C_SAA: BioMAP Diversity Plus: CASM3C Assay for serum amyloid A (SAA) Biomarker Activity (AID 2283049; active means hit-call score of the fitted dose curve at least 0.9, where 1 is the maximum; inactive means score below 0.9;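 further: SAA protein level quantified by ELISA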); conditions: primary human coronary artery smooth muscle cells; actives raise or lower the signal
[9] = biological target: Estrogen receptor beta (Homo sapiens) (UniProt Q92731); test: OT_ER_ERbERb_0480: Odyssey Thera (OT) 8-hour HEK293T Protein-Complementation Assay for Estrogen Receptor-beta/-beta Homodimer (AID 2283357);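 further: active means signal gain over DMSO baseline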
How it was run: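 Readout: increase in mean fluorescence intensity (nucleus for agonists; nucleus plus cytoplasm for antagonists) relative to DMSO, from a reporter-fragment complementation of human ER-beta LBD homodimer in HEK293T cells dosed 8 hours.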

[10] = biological target: Estrogen receptor beta (Homo sapiens) (UniProt Q92731); test: OT_ER_ERbERb_1440: Odyssey Thera (OT) 24-hour HEK293T Protein-Complementation Assay for Estrogen Receptor-beta/-beta Homodimer (AID 2283380);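 further: fluorescence gain from ER beta LBD homodimer complementation read by laser scanning cytometry; scored as signal increase over DMSO baseline for both agonists and antagonists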
How it was run: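 HEK293T cells stably expressing human ER-beta LBD (aa 310-547) PCA homodimer pair, dosed 24 h; formaldehyde-fixed, Draq5-stained. Readout: increase in nuclear (agonist) or nuclear plus cytoplasmic (antagonist) fluorescence intensity versus DMSO, gain-of-signal fitting.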

[11] = biological target: Retinoic acid receptor RXR-alpha (Homo sapiens) (UniProt P19793); test: OT_NURR1_NURR1RXRa_0480: Odyssey Thera (OT) 8-hour HEK293T Protein Complementation Assay for Nurr1/retinoid X receptor (RXR) (AID 2283385)
How it was run: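 HEK293T cells expressing Nurr1 and RXRα fused to reporter fragments were dosed with compound for 8 hours. Complex formation was read as fluorescence intensity and analysed as gain of signal against DMSO as baseline.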

[12] = biological target: Retinoic acid receptor RXR-alpha (Homo sapiens) (UniProt P19793); test: OT_NURR1_NURR1RXRa_1440: Odyssey Thera (OT) 24-hour HEK293T Protein Complementation Assay for Nurr1/retinoid X receptor (RXR) (AID 2283386)
How it was run: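 HEK293T cells were dosed with compound and read 24 h later by fluorescence intensity in a protein-fragment complementation format, where Nurr1–RXRα interaction reconstitutes a split reporter. Activity was fitted as gain of signal relative to DMSO baseline.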

[13] = ACEA_AR_agonist_AUC_viability: ACEA Biosciences xCELLigence Real-Time Cell Analysis on Androgen Receptor Agonism for Viability (AID 2283775)
How it was run: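 Read-out is area under the impedance curve at 80 h post-dose in 22Rv1 cells, with DMSO as baseline and signal loss taken as reduced viability. Compounds ran in duplicate from 100 uM final.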

[14] = ACEA_AR_antagonist_AUC_viability: ACEA Biosciences xCELLigence Real-Time Cell Analysis on Androgen Receptor Antagonism for Viability (AID 2283776);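 further: 22Rv1 human prostate cancer cells growing on impedance electrode plates; area under impedance growth curve at 80 h after dosing as viability; hits lower the growth signal relative to DMSO meaning cytotoxicity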
How it was run: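 Viability endpoint from label-free cell-index monitoring: 22Rv1 cultures treated with an eight-point 1:4 dilution series starting at 100 uM final, AUC at 80 h fitted against DMSO.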

[15] = CCTE_Harrill_HTTr_CellCount_MCF7: CCTE's Cell Proliferation Assessment for the High-Throughput Transcriptomics (HTTr) Platform, Harrill Lab (AID 2284012);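 further: cells exposed to compound for six hours; intended direction is loss of nuclei count meaning fewer cells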
How it was run: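 MCF-7 cells were exposed for 6 h to an eight-point dilution series; Hoechst-labeled nuclei were counted by high content imaging. Curves were fitted bidirectionally against DMSO as negative control and baseline, with signal loss indicating reduced cell count.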

[16] = biological target: Peroxisome proliferator-activated receptor gamma (Homo sapiens) (UniProt P37231); test: OT_PPARg_PPARgSRC1_0480: Odyssey Thera (OT) 8-hour Protein-Complementation Assay for Peroxisome Proliferator-activated Receptor Gamma / SRC-1 Co-activator (AID 2283387)
How it was run: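 Split-YFP (IFP1/IFP2) PPARg/SRC-1 reporter, HEK293T, 37 °C, 5% CO2; 8 h compound; formaldehyde fix + Draq5; high-content imaging, N/C ratio, ≥350 cells/image, positive direction vs DMSO.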

[17] = biological target: Peroxisome proliferator-activated receptor gamma (Homo sapiens) (UniProt P37231); test: OT_PPARg_PPARgSRC1_1440: Odyssey Thera (OT) 24-hour Protein-Complementation Assay for Peroxisome Proliferator-activated Receptor Gamma/ SRC-1 Co-activator (AID 2283388)
How it was run: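 HEK293T transiently transfected with PPARg/SRC-1 split-Venus YFP fusions 48 h before dosing, then treated 24 h at 37C. Fixed cells imaged; nuclear/cytoplasmic 488 nm fluorescence ratio, gain of signal versus DMSO.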

[18] = biological target: human Retinoic Acid Receptor gamma (RARg), RARG (gene 5916) (UniProt P13631); test: ATG_RARg_TRANS: Attagene TRANS-FACTORIAL HepG2 Assay for human Retinoic Acid Receptor gamma (RARg) (AID 2283009)
How it was run: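 HepG2 cells transiently transfected with multiplexed reporter units expressing chimeric RARg-GAL4 and GAL4-UAS-driven reporters; 24 h compound exposure. Reporter mRNA quantified by RT-PCR with fluorescent labelling and capillary electrophoresis; gain-of-signal fitted relative to DMSO baseline.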

[19] = biological target: Steroid hormone receptor ERR1 (Homo sapiens) (UniProt P11474); test: ATG_ERRa_TRANS: Attagene TRANS-FACTORIAL HepG2 Assay for human Estrogen-Related Receptor alpha (ERRa) (AID 2282971); conditions: HepG2 Attagene TRANS reporter, ERRa transactivation
How it was run: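 HepG2 cells transiently transfected with GAL4-UAS reporter units and chimeric NR-Gal4 constructs; after 24 hour compound incubation, reporter mRNA quantified by RT-PCR, fluorescent labelling and capillary electrophoresis, gain of signal versus DMSO.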

[20] = biological target: human Retinoic Acid Receptor beta (RARb), RARB (gene 5915) (UniProt P10826); test: ATG_RARb_TRANS: Attagene TRANS-FACTORIAL HepG2 Assay for human Retinoic Acid Receptor beta (AID 2283004)
How it was run: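 HepG2 cells were transiently transfected with GAL4-UAS reporter units that report activity of exogenous chimeric NR-Gal4 proteins, then exposed to compound for 24 h. Reporter mRNA was quantified by RT-PCR with capillary electrophoresis fluorescence, as gain of signal over DMSO.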

human Retinoic Acid Receptor beta (RARb), RARB (gene 5915), sequence (P10826 whole entry, looked up, the tested form may be a part): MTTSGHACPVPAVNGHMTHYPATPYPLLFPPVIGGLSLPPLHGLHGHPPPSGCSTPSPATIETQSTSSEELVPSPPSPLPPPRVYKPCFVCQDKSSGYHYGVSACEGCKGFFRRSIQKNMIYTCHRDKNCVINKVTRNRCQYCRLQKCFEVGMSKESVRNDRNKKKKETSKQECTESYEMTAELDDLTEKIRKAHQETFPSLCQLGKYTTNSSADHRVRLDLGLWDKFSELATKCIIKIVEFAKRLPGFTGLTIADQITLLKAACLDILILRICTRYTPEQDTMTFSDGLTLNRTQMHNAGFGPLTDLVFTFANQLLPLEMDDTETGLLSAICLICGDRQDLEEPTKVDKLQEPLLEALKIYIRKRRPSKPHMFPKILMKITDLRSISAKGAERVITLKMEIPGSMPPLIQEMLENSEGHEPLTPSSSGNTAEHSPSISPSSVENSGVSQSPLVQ
Peroxisome proliferator-activated receptor gamma (Homo sapiens), sequence (P37231 whole entry, looked up, the tested form may be a part): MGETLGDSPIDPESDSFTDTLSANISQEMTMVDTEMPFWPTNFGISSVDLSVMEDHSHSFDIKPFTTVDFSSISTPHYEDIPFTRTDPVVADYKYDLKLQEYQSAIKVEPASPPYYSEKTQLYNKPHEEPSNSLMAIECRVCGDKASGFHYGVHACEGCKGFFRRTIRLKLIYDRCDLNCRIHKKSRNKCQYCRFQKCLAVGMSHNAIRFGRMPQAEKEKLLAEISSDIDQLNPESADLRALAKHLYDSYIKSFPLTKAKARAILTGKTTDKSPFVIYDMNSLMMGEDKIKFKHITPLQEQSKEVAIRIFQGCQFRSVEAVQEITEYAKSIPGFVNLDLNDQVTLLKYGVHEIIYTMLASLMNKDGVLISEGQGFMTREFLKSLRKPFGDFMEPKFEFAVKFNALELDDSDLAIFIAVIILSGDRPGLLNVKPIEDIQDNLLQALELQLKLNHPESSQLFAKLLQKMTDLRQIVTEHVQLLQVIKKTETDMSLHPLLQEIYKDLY
Retinoic acid receptor RXR-alpha (Homo sapiens), sequence (P19793 whole entry, looked up, the tested form may be a part): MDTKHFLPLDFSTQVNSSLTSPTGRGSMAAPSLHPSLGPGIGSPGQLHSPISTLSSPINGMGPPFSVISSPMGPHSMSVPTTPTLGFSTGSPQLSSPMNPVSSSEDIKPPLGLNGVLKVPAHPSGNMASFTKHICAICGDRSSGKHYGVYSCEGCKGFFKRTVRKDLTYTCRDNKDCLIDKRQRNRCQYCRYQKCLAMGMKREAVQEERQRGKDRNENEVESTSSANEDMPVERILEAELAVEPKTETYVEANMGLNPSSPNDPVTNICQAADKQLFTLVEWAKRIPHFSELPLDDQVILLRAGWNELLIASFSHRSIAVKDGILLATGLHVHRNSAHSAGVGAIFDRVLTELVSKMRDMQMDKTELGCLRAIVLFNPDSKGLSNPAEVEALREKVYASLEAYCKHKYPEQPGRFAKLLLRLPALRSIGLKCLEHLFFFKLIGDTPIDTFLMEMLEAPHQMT
human Retinoic Acid Receptor gamma (RARg), RARG (gene 5916), sequence (P13631 whole entry, looked up, the tested form may be a part): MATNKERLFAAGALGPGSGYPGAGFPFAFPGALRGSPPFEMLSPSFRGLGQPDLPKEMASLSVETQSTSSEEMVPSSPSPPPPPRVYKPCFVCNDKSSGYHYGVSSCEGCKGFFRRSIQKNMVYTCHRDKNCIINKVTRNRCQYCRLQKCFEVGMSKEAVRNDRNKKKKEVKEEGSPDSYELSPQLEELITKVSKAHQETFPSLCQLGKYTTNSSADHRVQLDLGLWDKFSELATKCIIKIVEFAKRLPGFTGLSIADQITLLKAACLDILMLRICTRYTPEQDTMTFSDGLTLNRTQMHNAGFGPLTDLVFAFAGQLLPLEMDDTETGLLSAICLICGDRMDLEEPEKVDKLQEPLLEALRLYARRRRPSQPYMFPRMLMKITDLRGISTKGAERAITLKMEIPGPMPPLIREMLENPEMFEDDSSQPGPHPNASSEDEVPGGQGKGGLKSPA
Estrogen receptor beta (Homo sapiens), sequence (Q92731 whole entry, looked up, the tested form may be a part): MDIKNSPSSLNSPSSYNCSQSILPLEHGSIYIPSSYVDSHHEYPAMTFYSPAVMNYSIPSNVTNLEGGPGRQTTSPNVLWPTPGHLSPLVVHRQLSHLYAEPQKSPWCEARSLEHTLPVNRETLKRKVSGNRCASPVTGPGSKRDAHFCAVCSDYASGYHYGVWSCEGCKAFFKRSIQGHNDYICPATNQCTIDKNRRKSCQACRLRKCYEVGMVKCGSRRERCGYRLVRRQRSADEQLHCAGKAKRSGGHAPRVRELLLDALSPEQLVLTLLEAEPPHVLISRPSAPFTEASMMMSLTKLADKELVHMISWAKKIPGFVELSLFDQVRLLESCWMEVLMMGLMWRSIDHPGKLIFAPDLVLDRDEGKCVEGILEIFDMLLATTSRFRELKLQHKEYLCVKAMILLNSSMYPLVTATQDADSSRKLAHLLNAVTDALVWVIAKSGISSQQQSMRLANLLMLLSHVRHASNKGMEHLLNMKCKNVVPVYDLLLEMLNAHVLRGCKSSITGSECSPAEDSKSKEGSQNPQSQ
Steroid hormone receptor ERR1 (Homo sapiens), sequence (P11474 whole entry, looked up, the tested form may be a part): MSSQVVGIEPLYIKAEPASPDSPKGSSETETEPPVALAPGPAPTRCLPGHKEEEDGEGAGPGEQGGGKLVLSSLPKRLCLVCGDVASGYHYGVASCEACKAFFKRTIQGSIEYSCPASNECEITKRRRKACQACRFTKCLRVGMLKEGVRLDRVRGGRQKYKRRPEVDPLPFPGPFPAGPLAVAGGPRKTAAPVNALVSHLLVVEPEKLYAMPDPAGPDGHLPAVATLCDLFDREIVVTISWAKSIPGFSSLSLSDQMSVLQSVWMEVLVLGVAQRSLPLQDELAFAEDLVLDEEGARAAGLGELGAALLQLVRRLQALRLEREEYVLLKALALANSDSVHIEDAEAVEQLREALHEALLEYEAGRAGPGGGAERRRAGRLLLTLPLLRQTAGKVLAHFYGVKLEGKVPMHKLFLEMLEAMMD

COCCCN
outcome [1]: inactive
outcome [2]: inactive

Oc1cccc2ccccc12
outcome [3]: inactive
outcome [4]: inactive
outcome [5]: inactive
outcome [6]: inactive
outcome [7]: inactive
outcome [8]: inactive
AC50 [9]: 39.1 µM (active)
AC50 [10]: 49.2 µM (active)
outcome [11]: inactive
outcome [12]: inactive
outcome [13]: inactive
outcome [14]: inactive
outcome [15]: inactive

F[B-](F)(F)F
outcome [11]: inactive
outcome [12]: inactive
outcome [16]: inactive
outcome [17]: inactive
outcome [13]: inactive
outcome [14]: inactive

O=C(O)/C=C/C(=O)O
outcome [9]: inactive
outcome [10]: inactive
outcome [13]: inactive
outcome [14]: inactive
outcome [15]: inactive

CC(C)CC(=O)O
outcome [1]: inactive
outcome [18]: inactive
outcome [2]: inactive

CCCCCCCCCC/C=C/C1CC(=O)OC1=O (stereo not given)
outcome [3]: inactive
outcome [4]: inactive
outcome [5]: inactive
outcome [6]: inactive
outcome [7]: inactive
outcome [8]: inactive

COC(=O)/C=C\C(=O)OC
outcome [19]: inactive
outcome [3]: inactive
outcome [4]: inactive
outcome [5]: inactive
outcome [6]: inactive
outcome [7]: inactive
outcome [8]: inactive
AC50 [2]: 76.9 µM (active)

O=C(O)Cc1c[nH]c2ccccc12
outcome [19]: inactive
outcome [15]: inactive

CC/C=C\CCO
outcome [9]: inactive
outcome [10]: inactive
outcome [11]: inactive
outcome [12]: inactive
outcome [14]: inactive
outcome [15]: inactive

CC[N+](CC)(CC(=O)Nc1c(C)cccc1C)Cc1ccccc1
outcome [3]: inactive
outcome [4]: inactive
outcome [5]: inactive
outcome [6]: inactive
outcome [7]: inactive
outcome [8]: inactive
outcome [11]: inactive
outcome [12]: inactive
outcome [16]: inactive
outcome [17]: inactive

CCCCOC(=O)COc1ccc(Cl)cc1Cl
outcome [12]: inactive
outcome [16]: inactive
outcome [17]: inactive
outcome [13]: inactive
outcome [14]: inactive
outcome [2]: inactive

NCc1ccccc1
outcome [19]: inactive
AC50 [2]: 50 µM (active)
outcome [15]: inactive

Cc1cc(C)c(S(=O)(=O)O)cc1N=Nc1cc(S(=O)(=O)O)c2ccccc2c1O
outcome [9]: inactive
outcome [10]: inactive
outcome [11]: inactive
outcome [12]: inactive
outcome [16]: inactive
outcome [17]: inactive
outcome [13]: inactive
outcome [14]: inactive

O=S(=O)(O)c1cccc2ccccc12
outcome [19]: inactive
outcome [16]: inactive
outcome [13]: inactive
outcome [14]: inactive

CCCCCC1CCCC(=O)O1 (stereo not given)
outcome [19]: inactive
outcome [20]: inactive
outcome [18]: inactive
outcome [2]: inactive

c1cc[c]([Bi]([c]2ccccc2)[c]2ccccc2)cc1
AC50 [1]: 6.83 µM (active)

CNC(=C[N+](=O)[O-])NCCSCc1csc(CN(C)C)n1
outcome [15]: inactive

c1cc(N(CC2CO2)CC2CO2)ccc1Cc1ccc(N(CC2CO2)CC2CO2)cc1 (stereo not given)
outcome [1]: inactive
outcome [19]: inactive

CC=CC(=O)O
outcome [19]: inactive
outcome [20]: inactive
outcome [18]: inactive
outcome [2]: inactive

O=C(Oc1ccccc1)c1ccccc1
outcome [20]: inactive
outcome [18]: inactive
outcome [9]: inactive
outcome [10]: inactive
AC50 [11]: 75.8 µM (active)
outcome [12]: inactive
outcome [16]: inactive
outcome [17]: inactive
outcome [13]: inactive
outcome [14]: inactive
outcome [15]: inactive

From PubChem BioAssay (EPA / NIEHS)
